# The whole screen tested about 87,000 compounds, of which about 540 (0.62%) were called active. How the calls were made is not given here. For the sample, actives were picked, then their nearest neighbours and some compounds at random. Results with a measured potency or affinity are listed apart.
# Assay: inhibitors of MT1-MMP promoter transcription, cell-based, luciferase reporter, luminescence (AID 618);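 further: actives suppress MT1-MMP promoter-driven transcription so potencies describe inhibitors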
# Conditions: MT1-MMP promoter luciferase reporter cells
row,Structure (SMILES),outcome
1,CCn1c(SCC(=O)N2CCN(c3ccc(F)cc3)CC2)nc2ccccc2c1=O,inactive
2,O=C(c1cc(-c2ccc(Cl)cc2Cl)on1)N1CCOCC1,active
3,Cc1ccc(-c2nc3ccccn3c2NC(=O)c2ccco2)cc1,inactive
4,O=C(COc1ccc(Cl)cc1)NCc1nnc(SCC(=O)NCc2ccc3c(c2)OCO3)o1,inactive
5,Nc1ccc(Br)c2c1C(=O)c1ccccc1C2=O,inactive
6,O=C(NCCc1ccc(Cl)cc1)c1nnc(Cc2ccc(Cl)cc2)o1,inactive
7,COc1cc(-c2nc(-c3cccc(C)c3)no2)cc(OC)c1OC,inactive
8,CCCCN(CCCNC(=O)C1CCN(S(=O)(=O)N2CCOCC2)CC1)Cc1ccccc1,inactive
9,O=c1oc2ccccc2n1CCCOc1ccccc1,inactive
10,Cc1ccc(NC(=O)CC(O)(C(F)(F)F)C(F)(F)F)cc1,inactive
11,O=C(CSC1=NCCS1)N1CCOCC1,inactive
12,Brc1ccc(-c2nc(-c3ccccc3)no2)o1,inactive
13,CCCNC(=O)NC(C)C12CC3CC(CC(C3)C1)C2 (configuration not stated),inactive
14,CC(=O)Nc1ccccc1OCC(=O)c1cc(C)n(Cc2cccs2)c1C,inactive
15,O=C(COc1c(F)c(F)c(C(F)(F)F)c(F)c1F)Nc1ccc(N2CCOCC2)c(Cl)c1,inactive
16,O=C(O)c1cccc(NC(=O)c2cccc(S(=O)(=O)N3CCCCC3)c2)c1,inactive
17,Cc1ccc(-c2nc(-c3ccccn3)no2)cc1Cl,active
18,c1cnc(N2CC[N+]3(CCCC3)CC2)nc1,inactive
19,Cc1ccc(-c2nn3c(C)nnc3s2)cc1NC(=O)C(C)C,inactive
20,O=C(Cn1c(NCCO)nc2ccccc21)c1cccs1,inactive
21,Cc1ccc(NC(=O)c2ccc(N3C(=O)C4CC=C(Cl)CC4C3=O)cc2)cc1 (configuration not stated),inactive
22,Cc1ccc(C(=O)Nc2sc3c(c2C#N)CCCCC3)cc1C,inactive
23,COc1ccc(C2=Nc3cc(C)ccc3OC2)cc1,inactive

row,Structure (SMILES),outcome
1,CCN(CC)CCNC(=O)c1sc2nc(-c3ccccc3)cn2c1C,inactive
2,COc1ccccc1NC(=O)CSc1nnc(-c2ccccc2)o1,inactive
3,CN(C)c1nc(SCc2ccccc2)nc(N2CCOCC2)n1,inactive
4,COc1ccc(CNC(=O)Nc2ccc(C)cc2)cc1,inactive
5,O=C(CSc1ccc(-c2nc3ccccc3[nH]2)cn1)N1CCN(C(=O)c2ccco2)CC1,inactive
6,Cc1c(C(=O)OC2CCCCC2)[nH]c2c1C(=O)CC(C)(C)C2,inactive
7,c1ccc(OCCn2c(-c3ccco3)nc3ccccc32)cc1,inactive
8,CCCCCCc1ccc(OCC(=O)O)cc1OCC(=O)O,inactive
9,Cc1nnc2ccc(N3CCN(C(=O)c4ccccc4)CC3)nn12,inactive
10,COc1ccc(OC)c(S(=O)(=O)NC2CCCCC2)c1,inactive
11,COc1ccc2sc(NC(C)=O)nc2c1,inactive
12,CCN(CC)c1ccc2cc(-c3nc4ccccc4n3C)c(=O)oc2c1,inactive
13,Cc1nnc(NC(=O)CSc2nccn2-c2cccc(C)c2C)s1,active
14,CCCN(CCC)S(=O)(=O)c1cccc(C(=O)Nc2ccc3c(c2)OCO3)c1,inactive
15,CN(C)c1ccc(/C=N/n2ncc3ccccc32)cc1,active
16,O=S(=O)(c1ccc(S(=O)(=O)N2CCCC2)cc1)N1CCCCCC1,inactive
17,COC(=O)c1ccc(NC(=O)CSc2nncn2C)cc1,inactive
18,Cn1c(=O)c2c(nc(NCc3ccccc3)n2Cc2ccc(F)cc2)n(C)c1=O,inactive
19,COc1ccc(N=C2NN=C(c3ccc4c(c3)OCCO4)CS2)cc1,inactive
20,CCCCNc1ncnc2c1cnn2-c1ccccc1,inactive
21,c1coc(CN2CN=C(Nc3nc4ccccc4s3)NC2)c1,inactive
22,CC1(C)CC(=O)c2cnn(-c3nc4ccccc4[nH]3)c2C1,inactive
23,CN1/C(=C/C2CC(=O)N(c3cccc4ccccc34)C2=O)C(C)(C)c2ccccc21 (configuration not stated),inactive

row,Structure (SMILES),outcome
1,COc1ccc(OC)c2sc(NC(=O)c3ccc(Br)s3)nc12,inactive
2,CC1=CC(C)(C)N(S(=O)(=O)c2ccc(F)cc2)c2ccccc21,inactive
3,CCOC(=O)c1cc(-c2ccccc2)n(CC(=O)N2CCCC2)c1C,inactive
4,O=C(c1cccs1)N1CCc2ccccc21,inactive
5,CC(C)NC(=O)c1ccccc1NC(=O)CN(c1ccc2c(c1)OCO2)S(C)(=O)=O,inactive
6,Nn1c(COc2ccccc2)nnc1SCc1cc(=O)[nH]c2ccccc12,inactive
7,c1cnc(-c2nnc3n2CCCCC3)cn1,inactive
8,Cc1onc(-c2ccccc2Cl)c1-c1nc(-c2ccccn2)no1,inactive
9,Cc1oc2ccc(O)cc2c1C(=O)OC(C)C,inactive
10,COc1ccc(C(=O)C(CN2CCOCC2)c2ccccc2)cc1 (configuration not stated),inactive
11,O=C(CNC(=O)c1ccco1)NCC(=O)OC(C(=O)c1ccccc1)c1ccc(Cl)cc1 (configuration not stated),inactive
12,Cc1ccc(C(=O)N2c3ccccc3N(Cc3ccccc3)C(=O)C2(C)C)cc1,inactive
13,COc1ccc(C(=O)Nc2c(F)c(F)c(F)c(F)c2F)c(OC)c1,inactive
14,O=C(O)CSCC(=O)Nc1ccccc1,inactive
15,COC(=O)CSc1nc2ccc(C)cc2[nH]1,inactive
16,COc1cccc(CN2C(=O)c3ccccc3C2C(=O)NCC2CCCO2)c1 (configuration not stated),inactive
17,Cc1cc2oc(=O)cc(CN3CCC(C)CC3)c2cc1Cl,inactive
18,N#Cc1c(/N=C/c2cccs2)sc2c1CCC2,inactive
19,NC(=O)CSc1nnnn1-c1ccc2c(c1)OCCO2,inactive
20,Cc1cc(C(=O)CN2C(=O)c3ccccc3S2(=O)=O)c(C)n1-c1ccccc1,active
21,Cc1ccc2c(c1)c1c3n2CCN(C(=O)Cn2c(-c4ccccc4)noc2=O)C3CCC1 (configuration not stated),inactive
22,COc1ccc(C(=O)NCCCN2CCCC2=O)cc1,inactive
23,O=C(CC1(O)C(=O)Nc2ccccc21)c1ccc(-n2cccc2)cc1 (configuration not stated),inactive

row,Structure (SMILES),outcome
1,NC1=NC2(CCC(c3ccccc3)CC2)n2c(nc3ccccc32)N1 (configuration not stated),inactive
2,O=c1[nH]c(=O)n([C@H]2C[C@H](O)[C@@H](CO)O2)cc1F,active
3,CN(C)c1ccc(N/C=C/C(=O)c2ccc(F)cc2)cc1,active
4,Cc1cc(N)n2ncc(-c3ccccc3)c2n1,inactive
5,Cc1cc(C)c(C)c(OCC(=O)NCC2CCCO2)c1 (configuration not stated),inactive
6,COc1ccccc1NC(=O)CN1C(=O)NC(C)(C)C1=O,inactive
7,CCCCN1CC(C(=O)NCc2ccc(C)cc2)CC1=O (configuration not stated),inactive
8,O=C(NCCCCCNC(=O)c1ccco1)c1ccco1,inactive
9,O=S(=O)(c1ccc(Oc2ccc(S(=O)(=O)N3CCOCC3)cc2)cc1)N1CCOCC1,inactive
10,COc1ccc(CNC(=O)CCCCCn2c(SCC#N)nc3cc4c(cc3c2=O)OCO4)cc1,inactive
11,CC(=O)N1c2ccccc2N(Cc2ccc(C)cc2C)C(=O)C1(C)C,active
12,COc1cccc(-n2nnc3c(=O)n(Cc4c(F)cccc4Cl)cnc32)c1,inactive
13,COC(=O)[C@@H]1C[C@@H]2CC[C@@H](O)C[C@@H]2N1Cc1ccc(-c2ccccc2)cc1,inactive
14,CC(=O)N(Cc1ccc(F)cc1)C1=C(NCc2ccccc2)C(=O)c2ccccc2C1=O,active
15,CCn1cc(C(=O)N2CCc3ccccc3C2)c(=O)c2cc(S(=O)(=O)N3CCCCC3)ccc21,inactive
16,Cc1ccc2cc(CCNC(=O)C(C)C)c(=O)[nH]c2c1,inactive
17,CCN1C(=C2C(=O)c3ccccc3C2=O)C=Cc2ccccc21,inactive
18,CCOc1ccc(CCNC(=O)C(O)c2ccccc2)cc1 (configuration not stated),inactive
19,COc1cccc(OCCSc2nnc3sc4ccccc4n23)c1,inactive
20,Cc1ncc(S(=O)(=O)c2ccccc2)c(-c2ccc(Cl)cc2Cl)n1,inactive
21,O=C(O)c1ccc(COc2ccccc2Cl)cc1,inactive
22,Cc1nc(Cl)sc1C(=O)O,inactive
23,CCc1ccc2oc(-c3cc(N=Cc4cccc(OC)c4O)ccc3O)nc2c1,active

row,Structure (SMILES),outcome
1,COC(=O)[C@H](C)NC(=O)Nc1ccccc1F,inactive
2,CCN1CCN(C(=O)c2cc3cc4ccc(OC)cc4nc3s2)CC1,inactive
3,CCOC(=O)c1sc2nc(C)cc(C)c2c1N,inactive
4,Cc1cc(C)n(CC(O)Cn2ccc3ccccc32)n1 (configuration not stated),inactive
5,Cc1ccccc1C1CC(c2ccc(F)cc2)Nc2nc(N)nn21 (configuration not stated),inactive
6,Cn1c(SCC(=O)N2CCOCC2)nc(O)cc1=O,inactive
7,COc1ccc(Cn2c3nc4ccccc4nc3c3c(=O)n(Cc4ccco4)c(C)nc32)cc1,inactive
8,Cc1ccc(-n2ncc3c(=O)[nH]c(SCC(=O)N4CCC(C)CC4)nc32)cc1C,inactive
9,O=S(=O)(c1ccc(Br)cc1)N1CCCN(Cc2ccccc2F)CC1,inactive
10,CCC(C)n1c(SC(C)C#N)nc2ccccc2c1=O (configuration not stated),inactive
11,Nc1ccc2c(c1)C(=O)C(=O)c1ccccc1-2,active
12,CCC1=C2CC[C@H]3C(=O)N(c4ccccc4)C(=O)[C@H]3[C@H]2[C@@]2(Cc3ccccc3)C(=O)N(CC(=O)OC)C(=O)N2C1=O,inactive
13,c1ccc(-c2noc(-c3ccncc3)n2)nc1,inactive
14,COc1ccc(NC(=O)/C(Cl)=C(/Cl)S(=O)Cc2ccccc2)cn1 (configuration not stated),active
15,CCOC(=O)N1CCN(C(=O)c2ccc(N(Cc3ccc(C)cc3)S(C)(=O)=O)cc2)CC1,inactive
16,COc1ccc(-c2nc(-c3ccncc3)no2)cc1OC,inactive
17,COc1ccc(S(=O)(=O)n2nc(OC(=O)C3CCCCC3)cc2N)cc1,inactive
18,CCOc1cccc(-c2nc3cc(C)ccc3o2)c1,inactive
19,COc1ccc(CN2CC(C(=O)NCc3cccc(OC)c3)CC2=O)cc1 (configuration not stated),inactive
20,O=C(COc1ccccc1)Nc1nc2ccccc2[nH]1,inactive

# Reference: PubChem BioAssay AID618 (Sanford-Burnham Center for Chemical Genomics, 2007)
